PubChem BioAssay AID1159580 (chemical genetic matrix, 2015)
Where “and” joins values, the source holds several entries; their conditions need not be identical. Equal values may be shown once. About 2,000 (36%) of roughly 5,500 compounds were called active. Not shown: some 18% with an inconclusive outcome. Cut-off read from the data, not from the text of the source: active = normalized growth mostly below about 0.91 (no sharp cut-off); inconclusive = no clear call, values can overlap the other calls; inactive = mostly above about 0.92. The list shows a part of the results.

Experiment: chemical genetic growth profiling, strain panel (AID 1159580);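 note: tested at 20 µM; growth read once vehicle control cultures reached saturation at 30 °C; 1 = growth at the plate median or of vehicle wells; lower values mean less growth of the strain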
Conditions: S. cerevisiae deletion strains, growth OD

Measured: normalized growth

O=C(Cn1ccnc1[N+](=O)[O-])NCCO
inactive: locus YAL013W, strain DEP1, stronger effect = lower value 0.996 | locus YAL021C, strain ccr4, stronger effect = lower value 1.02 | locus YAL026C, strain drs2, stronger effect = lower value 1.02 | locus YAL030W, strain snc1, stronger effect = lower value 1.01 | locus YBL061C, strain skt5, stronger effect = lower value 1.03 | locus YBR009C, strain hhf1, stronger effect = lower value 1.02 | locus YBR021W, strain FUR4, stronger effect = lower value 1.03 | locus YBR023C, strain chs3, stronger effect = lower value 1.02 | locus YBR171W, strain sec66, stronger effect = lower value 1.04 | locus YBR229C, strain ROT2, stronger effect = lower value 1.01 | locus YBR231C, strain swc5, stronger effect = lower value 1 | locus YBR279W, strain paf1, stronger effect = lower value 1 | locus YCL011C, strain gbp2, stronger effect = lower value 1.01 | locus YCL016C, strain dcc1, stronger effect = lower value 1.02 | locus YCL029C, strain bik1, stronger effect = lower value 1.02 | locus YCL061C, strain MRC1, stronger effect = lower value 1.01 | locus YCL069W, strain vba3, stronger effect = lower value 1.01 | locus YCR088W, strain abp1, stronger effect = lower value 1.01 | locus YDL005C, strain med2, stronger effect = lower value 1.02 | locus YDL035C, strain GPR1, stronger effect = lower value 1.02 | locus YDL040C, strain nat1, stronger effect = lower value 1.01 | locus YDL074C, strain BRE1, stronger effect = lower value 0.99 | locus YDL101C, strain DUN1, stronger effect = lower value 1 | locus YDL134C, strain PPH21, stronger effect = lower value 0.996 | locus YDL185W, strain tfp1, stronger effect = lower value 0.999 | locus YDL192W, strain arf1, stronger effect = lower value 1.01 | locus YDR001C, strain nth1, stronger effect = lower value 1.01 | locus YDR069C, strain doa4, stronger effect = lower value 1.02 | locus YDR101C, strain arx1, stronger effect = lower value 1.01 | locus YDR137W, strain rgp1, stronger effect = lower value 1.05 | locus YDR150W, strain NUM1, stronger effect = lower value 0.998 | locus YDR159W, strain sac3, stronger effect = lower value 1.02 | locus YDR162C, strain NBP2, stronger effect = lower value 0.985 | locus YDR195W, strain ref2 1.02 | locus YDR297W, strain sur2, stronger effect = lower value 1.01 | locus YDR318W, strain mcm21, stronger effect = lower value 1.03 | locus YDR334W, strain swr1, stronger effect = lower value 1.01 | locus YDR335W, strain msn5, stronger effect = lower value 1.01 | locus YDR388W, stronger effect = lower value 1.01 | locus YDR392W, strain spt3, stronger effect = lower value 1.03 | locus YDR502C, strain sam2, stronger effect = lower value 0.988 | locus YEL003W, strain gim4, stronger effect = lower value 1 | locus YEL037C, strain rad23, stronger effect = lower value 1.02 | locus YEL061C, strain CIN8 (second series), stronger effect = lower value 1.01 | locus YEL061C, strain CIN8, stronger effect = lower value 1 | locus YER015W, strain faa2, stronger effect = lower value 1 | locus YER016W, strain bim1, stronger effect = lower value 1.01 | locus YER110C, stronger effect = lower value 1 | locus YER111C, strain swi4, stronger effect = lower value 1.02 | locus YER155C, strain BEM2 (second series), stronger effect = lower value 1.01 | locus YER155C, strain BEM2, stronger effect = lower value 1 | locus YER167W, strain BCK2, stronger effect = lower value 1.03 | locus YFR010W, strain ubp6, stronger effect = lower value 1.02 | locus YGL078C, strain dbp3, stronger effect = lower value 0.983 | locus YGL086W, strain mad1, stronger effect = lower value 1.03 | locus YGL167C, strain pmr1, stronger effect = lower value 1.02 | locus YGL173C, strain kem1, stronger effect = lower value 1.01 | locus YGL227W, strain vid30, stronger effect = lower value 1.01 | locus YGL240W, strain doc1, stronger effect = lower value 1.02 | locus YGL248W, strain PDE1, stronger effect = lower value 0.999 | locus YGL253W, strain hxk2, stronger effect = lower value 0.982 | locus YGR078C, strain PAC10, stronger effect = lower value 0.995 | locus YGR135W, strain pre9, stronger effect = lower value 0.988 | locus YGR229C, strain SMI1, stronger effect = lower value 0.999 | locus YGR252W, strain gcn5, stronger effect = lower value 1.09 | locus YHR013C, strain ard1, stronger effect = lower value 1.04 | locus YHR027C, strain rpn1, stronger effect = lower value 1.01 | locus YHR030C, strain SLT2, stronger effect = lower value 1.01 and 0.984 | locus YHR079C, strain IRE1 (second series), stronger effect = lower value 1.01 | locus YHR079C, strain IRE1, stronger effect = lower value 0.998 | locus YHR094C, strain hxt1, stronger effect = lower value 1.01 | locus YHR129C, strain ARP1, stronger effect = lower value 1.01 | locus YHR142W, strain chs7, stronger effect = lower value 1.02 | locus YHR200W, strain rpn10, stronger effect = lower value 1.01 | locus YIL066C, strain RNR3, stronger effect = lower value 1.01 | locus YIL073C, strain SPO22, stronger effect = lower value 1.04 | locus YIL125W, strain kgd1, stronger effect = lower value 0.997 | locus YIR030C, strain dcg1, stronger effect = lower value 1.01 | locus YJL092W, strain hpr5, stronger effect = lower value 1.02 | locus YJL095W, strain BCK1 (second series), stronger effect = lower value 1.01 | locus YJL095W, strain BCK1, stronger effect = lower value 1.01 and 0.995 | locus YJL115W, strain asf1, stronger effect = lower value 1.01 | locus YJL129C, strain trk1, stronger effect = lower value 1.02 | locus YJL134W, strain LCB3, stronger effect = lower value 1.01 | locus YJL154C, strain vps35, stronger effect = lower value 1.02 | locus YJL166W, strain qcr8, stronger effect = lower value 1.01 | locus YJL168C, strain set2, stronger effect = lower value 1.01 | locus YJL187C, strain SWE1 (second series), stronger effect = lower value 0.999 | locus YJL187C, strain SWE1, stronger effect = lower value 1.01 | locus YJR043C, strain POL32, stronger effect = lower value 1.04 | locus YJR066W, strain TOR1, stronger effect = lower value 0.972
